Assay results reported in PubChem BioAssay (Tox21).
Results filed as inconclusive are left out. Active and inactive are the calls of the source. Unless noted, calls come from the whole dose curve; as a rule, active = well fitted curve in the direction sought with a large enough effect in the repeat runs; inconclusive = weak or mixed curves; inactive = no such curve, though single readings can be large; an effect the other way counts as inactive or inconclusive. Where a SMILES comes first, the peptide text is derived from it. [ ]: non-standard residue; d: D form. pGlu = O=C1CC[C@@H](C(=O)O)N1

Tests used:
[1] = qHTS assay to identify small molecule antagonists of the retinoid acid receptor (RAR) signaling pathway - cell viability counter screen (AID 1159551); note: nearly all actives have a fitted effect of over 35% in size
How it was run: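 ATP-based viability, C3RL4 cells, 6 h at 37 C with 1 uM final retinol co-added after compound; luminescence read 30 min post CellTiter-Glo, RT.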

[2] = qHTS assay to identify small molecule antagonists of the retinoic acid receptor (RAR) signaling pathway (AID 1159552; note: nearly all actives have a fitted effect of over 50% in size)
How it was run: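 C3RL4 RARE-luc cells, overnight plating; retinol 1 uM final added right after compound; 6 hr 37 C; luciferase read at 30 min RT.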

[3] = qHTS assay to identify small molecule antagonists of the estrogen related receptor (ERR) signaling pathway from Tox21 library - cell viability counter screen (AID 1224834); note: nearly all actives have a fitted effect of over 30% in size
How it was run: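 Compounds in DMSO were pinned onto ERR cells that had been incubated for 6 h, and the plates were held at 37 C for 17.5 h. CellTiter-Fluor reagent was then added and fluorescence was measured after 30 min.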

[4] = qHTS assay to identify small molecule agonists of the retinoic acid receptor (RAR) signaling pathway (AID 1159553)
How it was run: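 Quantitative high-throughput format: the Tox21 10K library was tested on C3RL4 RARE-luciferase cells for 6 hr at 37 C and 5% CO2, with luminescence measured after a 30 min room-temperature reagent step.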

[5] = qHTS assay to identify small molecule antagonists of the estrogen related receptor (ERR) signaling pathway - cell viability counter screen (AID 1224818);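 note: series mostly up to about 46 µM; viability measured after 17.5 h of compound exposure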
How it was run: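 Quantitative high-throughput viability counter screen in ERR cells. Compounds (DMSO) incubated 17.5 h at 37 C; read-out was CellTiter-Fluor fluorescence.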

[6] = qHTS assay to identify small molecule antagonists of the estrogen related receptor signaling pathway with the pleiotropic PPARgamma coactivator (PGC) cell viability counter screen (AID 1224822; note: series mostly up to about 46 µM)
How it was run: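 Cytotoxicity in the PGC/ERR cell line is assessed with CellTiter-Fluor, read as fluorescence intensity 30 min after reagent addition, following 17.5 h compound treatment at 37 C.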

[7] = qHTS assay to identify small molecule antagonists of the estrogen related receptor (ERR) signaling pathway (AID 1224819;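 note: luminescence from an ERR-driven luciferase reporter measured with One-Glo reagent; series mostly up to about 46 µM; nearly all actives have a fitted effect of over 50% in size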)
How it was run: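 ERR reporter cell line (NTP) plated at 2,000 cells/well, settled 6 h at 37C/5% CO2, then exposed to LOPAC compounds for 18 h at 37C. One-Glo luciferase luminescence read after 30 min at room temperature.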

[8] = qHTS assay to identify small molecule agonists of the estrogen related receptor (ERR) signaling pathway (AID 1224820)
How it was run: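 An ERR cell line provided by NTP was seeded at 2,000 cells per well and allowed to settle for 6 h before compounds in DMSO were added. After 18 h at 37 C, luciferase activity was measured by One-Glo luminescence.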

[9] = test system: estrogen-related receptor alpha (ERRalpha) with PGC-1alpha coactivator, human; experiment: qHTS assay to identify small molecule antagonists of the estrogen related receptor signaling pathway with the pleiotropic PPARgamma coactivator (PGC) (AID 1224821; calls by dose curve;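 note: series mostly up to about 46 µM; lower luminescence signal means antagonism of PGC/ERR signalling; nearly all actives have a fitted effect of over 50% in size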)
How it was run: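 A PGC/ERR cell line supplied by NTP is seeded, allowed 6 h at 37 C, and treated with test compounds in DMSO for 18 h. Signal is then measured as luciferase luminescence using One-Glo.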

[10] = qHTS assay to identify small molecule agonists of the estrogen related receptor signaling pathway with the pleiotropic PPARgamma coactivator (PGC) (AID 1224823)
How it was run: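 Compounds dissolved in DMSO are added by pin tool to PGC/ERR cells that have settled for 6 h, and incubation continues 18 h at 37 C. Reporter output is measured as One-Glo luminescence.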
% is set by controls: 0 for no effect and ±100 for the full control effect.

C=C(C)C(=O)OCC1CCCO1 (stereo not drawn)
inactive: outcome [1] | Potency [2] | Potency [3]

C[N+]1(C)[C@@H]2CC(OC(=O)[C@H](CO)c3ccccc3)C[C@H]1[C@@H]1O[C@@H]12 (stereo partly drawn)
inactive: outcome [1] | Potency [4]

CCOC(=O)CCC(=O)OCC
inactive: outcome [1] | Potency [2] | Potency [3]

CCCCCCC1CCC(=O)O1 (stereo not drawn)
inactive: outcome [1] | Potency [2] | Potency [3]

CCCCOCCOC(=O)COc1cc(Cl)c(Cl)cc1Cl
inactive: outcome [1] | Potency [2] | Potency [3]

CCCc1nn(C)c2c(=O)[nH]c(-c3cc(S(=O)(=O)N4CCN(C)CC4)ccc3OCC)nc12
inactive: outcome [1] | Potency [4] | outcome [5] | outcome [6] | Potency [3]

NO
inactive: outcome [1] | Potency [4] | outcome [5] | outcome [6] | Potency [3]

C[N+](C)(C)CCCCCCCCCC[N+](C)(C)C
inactive: outcome [1] | Potency [4] | outcome [5] | outcome [6] | Potency [3]

C[C@H]1C[C@H]2[C@@H]3CCC4=CC(=O)C=C[C@]4(C)[C@H]3C(=O)C[C@]2(C)[C@@]1(O)C(=O)CO
inactive: outcome [1] | Potency [2] | Potency [3]

COc1cc(-c2ccc(=O)[nH]n2)ccc1OC(F)F
inactive: outcome [1] | Potency [4] | Potency [3]

O=S(=O)(O)c1cccc2c(S(=O)(=O)O)cccc12
inactive: outcome [1] | Potency [4] | Potency [3]

Cc1ccccc1N=C(N)N=C(N)N
inactive: outcome [1] | Potency [2] | Potency [3]

CCN(CC#N)c1cccc(C)c1
inactive: outcome [1] | Potency [2] | Potency [3]

Nc1ccn([C@@H]2O[C@H](CO)[C@@H](O)[C@@H]2O)c(=O)n1
inactive: outcome [1] | Potency [4] | outcome [5] | outcome [7] | outcome [8] | outcome [9] | outcome [6] | outcome [10] | Potency [3]

CCCn1cc[n+](C)c1C
inactive: outcome [1] | Potency [4] | Potency [3]

CCCC(C)C(=O)OCC (stereo not drawn)
inactive: outcome [1] | Potency [2] | Potency [3]

CC(C)(C)C(=O)Oc1ccc(S(=O)(=O)Nc2ccccc2C(=O)NCC(=O)O)cc1
inactive: outcome [1] | Potency [4] | outcome [5] | outcome [6] | Potency [3]

CNCC(O)c1ccc(O)c(O)c1 (stereo not drawn)
inactive: outcome [1] | Potency [4] | outcome [5] | outcome [7] | outcome [8] | outcome [9] | outcome [6] | outcome [10] | Potency [3]

c1ccc2sc(SN3CCOCC3)nc2c1
inactive: outcome [1] | Potency [2] | Potency [3]

CCNC(=O)[C@@H]1CCCN1C(=O)[C@H](CCCN=C(N)N)NC(=O)[C@H](CC(C)C)NC(=O)CNC(=O)[C@H](Cc1ccc(O)cc1)NC(=O)[C@H](CO)NC(=O)[C@H](Cc1c[nH]c2ccccc12)NC(=O)[C@H](Cc1cnc[nH]1)NC(=O)[C@@H]1CCC(=O)N1 ([pGlu]HWSYGLRP-NHEt)
inactive: outcome [1] | Potency [2] | Potency [3]

CC(C)CCCO
inactive: outcome [1] | Potency [4] | Potency [3]

CCCCOC(=O)CCC(C)=O
inactive: outcome [1] | Potency [2] | Potency [3]

O=C(O)c1cc(C(=O)O)cc(C(=O)O)c1
inactive: outcome [1] | Potency [4] | Potency [3]

CN(C)C(=O)Oc1cccc([N+](C)(C)C)c1
inactive: outcome [1] | Potency [4] | outcome [5] | outcome [6] | Potency [3]

CC(C)(C)OC(=O)c1cccc(N)c1
inactive: outcome [1] | Potency [2] | Potency [3]

CCCCCCCC1CCCC1=O (stereo not drawn)
inactive: outcome [1] | Potency [2] | Potency [3]

NCCCC(N)(C(=O)O)C(F)F (stereo not drawn)
inactive: outcome [1] | Potency [4] | outcome [5] | outcome [6] | Potency [3]

CCOC(=O)COc1cc(-n2ncc(C(F)(F)F)c(C)c2=O)c(F)cc1Cl
inactive: outcome [1] | Potency [2] | Potency [3]

CC[N+](C)(CC)CCOC(=O)C1c2ccccc2Oc2ccccc21
inactive: outcome [1] | Potency [4] | Potency [3]

CC(C)(C)c1ccc(-c2ccc(C(C)(C)C)cc2)cc1
inactive: outcome [1] | Potency [2] | Potency [3]

CC(C)=CCC/C(C)=C/C#N
inactive: outcome [1] | Potency [2] | Potency [3]

Cc1ccc(-c2ccccc2C#N)cc1
inactive: outcome [1] | Potency [2] | Potency [3]

C=C(C)C(=O)OCCOCCOCCOCCOC(=O)C(=C)C
inactive: outcome [1] | Potency [2] | Potency [3]

C[N+](C)(CCOc1ccccc1)Cc1cccs1
inactive: outcome [1] | Potency [3]

N[C@@H](CCC(=O)O)C(=O)O
inactive: outcome [1] | outcome [5] | outcome [6] | Potency [3]

C[N+]1(CC2COC(c3ccccc3)(c3ccccc3)O2)CCCCC1 (stereo not drawn)
inactive: activity change, negative = cytotoxicity [1] -0.8% [at 19 µM] | Potency [4] | viability change, negative = cytotoxic [3] 7.36% [at 19 µM]

CCCCCCCCCC[N+](C)(C)[O-]
inactive: outcome [1] | Potency [3]

C[N+]12CCC(CC1)C(OC(=O)C(O)(c1ccccc1)c1ccccc1)C2 (stereo not drawn)
inactive: outcome [1] | Potency [4] | Potency [3]

[Ca+2]
inactive: outcome [1] | Potency [4] | Potency [3]

CCCCN1C=CN(C)C1
inactive: activity change, negative = cytotoxicity [1] 1.26% [at 19 µM] | Potency [4] | viability change, negative = cytotoxic [3] 0.161% [at 19 µM]

CO/N=C(\C(=O)N[C@@H]1C(=O)N2C(C(=O)O)=C(CSc3nc(=O)c(O)nn3C)CS[C@H]12)c1csc(N)n1
inactive: outcome [1] | Potency [4] | Potency [3]

CCCCS(=O)(=O)N[C@@H](Cc1ccc(OCCCCC2CCNCC2)cc1)C(=O)O
inactive: outcome [1] | Potency [4] | Potency [3]
